PubChem BioAssay
This is one part of the list. Unmarked numbers belong to inactive results. Active and inactive are the calls of the source.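 The calls were made as follows, unless noted: active = mean inhibition above about 50% in the one-dose retest (limit read from the data); inactive = the rest.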

What was measured:
[1] = molecular target: Sentrin-specific protease 8 (Homo sapiens) (UniProt Q96LD8); assay: human SENP8 peptidase blockers, hit retest – biochemical, luminescence, single concentration, confirmation (AID 488912;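 active = mean inhibition across replicates above about 50%, limit read from the data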); details: Recombinant SENP8, Z-RLRGG-aminoluciferin luminescence, 60 min; at 12.5 µM; hits give high values
[2] = molecular target: Sentrin-specific protease 6 (Homo sapiens) (UniProt Q9GZR1); assay: inhibition of human SENP6 catalytic domain – biochemical, luminescence, single concentration, confirmation (AID 488915); details: recombinant SENP6, Z-RLRGG-aminoluciferin luminescence; at 12.5 µM; hits give high values
[3] = molecular target: Sentrin-specific protease 7 (Homo sapiens) (UniProt Q9BQF6); assay: human SENP7 peptidase blockers, hit retest – biochemical, luminescence, single concentration, confirmation (AID 488917); details: recombinant SENP7, Z-RLRGG-aminoluciferin luminescence, 40 min; at 12.5 µM; hits give high values
[4] = molecular target: Caspase-3 (Homo sapiens) (UniProt P42574); assay: human caspase-3 activity blockade, out-of-family – biochemical, single concentration, selectivity assay for SENP inhibitor project, confirmation (AID 488918;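 active = mean inhibition above about 50%, limit read from the data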;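 also: plate controls were enzyme with DMSO for no effect and wells without caspase-3 for full effect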); details: purified caspase-3, Z-DEVD-aminoluciferin luminescence, 60 min; at 12.5 µM; hits give high values
[5] = Ultra-Glo luciferase signal interference – biochemical, single concentration, SENP8 reaction pre-completed, artefact control for SENP inhibitor project, confirmation (AID 488919;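 active = mean inhibition above about 50% when retested at one dose, limit read from the data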;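 also: plate controls were DMSO wells with completed reaction for no effect and substrate without enzyme for full effect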); details: Pre-incubated SENP8/Z-RLRGG-aminoluciferin, luciferase luminescence interference; at 12.5 µM; hits give high values
[6] = apoptosome-driven caspase-3 activation blockers – biochemical, fluorescence, DEVD-Rh110, 20 µM, confirmation (AID 504614;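 active = mean inhibition of at least 40% at 20 µM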;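 also: plate controls were DMSO wells for no effect and DEVD-CHO caspase inhibitor control wells for full effect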); details: reconstituted apoptosome, caspase-3 DEVD-Rh110 fluorescence; at 20 µM; hits give high values
[7] = detection-step artefacts after completed caspase reaction – biochemical, fluorescence, Rh110, 20 µM, artefact control for Apaf-1 inhibitor project, confirmation (AID 504615;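 active = signal rise of 40% or more at 20 µM, treated as a fluorescence artifact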); details: quenched caspase reaction, at 20 µM, hits give high values

Chain of Caspase-3 (Homo sapiens) (P42574 28-227 limits assumed): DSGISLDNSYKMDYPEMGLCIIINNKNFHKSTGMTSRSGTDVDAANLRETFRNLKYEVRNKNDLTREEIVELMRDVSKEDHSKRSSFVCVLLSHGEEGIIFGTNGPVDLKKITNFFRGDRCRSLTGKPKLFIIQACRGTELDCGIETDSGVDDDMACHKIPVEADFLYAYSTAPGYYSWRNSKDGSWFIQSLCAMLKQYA
Chain of Sentrin-specific protease 7 (Homo sapiens) (Q9BQF6 706-1050 limits assumed): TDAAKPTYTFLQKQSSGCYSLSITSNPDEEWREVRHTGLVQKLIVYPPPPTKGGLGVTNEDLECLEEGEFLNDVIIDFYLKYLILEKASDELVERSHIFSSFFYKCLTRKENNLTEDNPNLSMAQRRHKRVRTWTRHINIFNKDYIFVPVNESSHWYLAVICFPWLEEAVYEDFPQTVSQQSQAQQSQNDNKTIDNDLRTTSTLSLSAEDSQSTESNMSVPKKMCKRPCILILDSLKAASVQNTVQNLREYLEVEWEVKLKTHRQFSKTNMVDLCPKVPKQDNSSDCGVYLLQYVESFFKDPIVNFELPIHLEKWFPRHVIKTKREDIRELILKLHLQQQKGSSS
Chain of Sentrin-specific protease 6 (Homo sapiens) (Q9GZR1 628-1112 limits assumed): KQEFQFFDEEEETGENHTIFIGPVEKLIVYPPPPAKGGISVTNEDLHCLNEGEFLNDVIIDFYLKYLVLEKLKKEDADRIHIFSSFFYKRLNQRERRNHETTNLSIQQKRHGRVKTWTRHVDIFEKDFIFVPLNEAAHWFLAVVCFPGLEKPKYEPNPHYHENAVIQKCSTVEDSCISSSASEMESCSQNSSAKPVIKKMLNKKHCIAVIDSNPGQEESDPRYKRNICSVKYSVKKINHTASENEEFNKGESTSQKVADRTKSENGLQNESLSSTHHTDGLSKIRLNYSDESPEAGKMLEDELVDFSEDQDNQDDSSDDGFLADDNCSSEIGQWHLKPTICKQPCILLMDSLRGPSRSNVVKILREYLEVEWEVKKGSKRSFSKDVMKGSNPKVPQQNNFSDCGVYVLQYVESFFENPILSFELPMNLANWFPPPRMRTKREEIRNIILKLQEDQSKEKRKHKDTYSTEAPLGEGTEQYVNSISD
Chain of Sentrin-specific protease 8 (Homo sapiens) (Q96LD8 whole entry, looked up, the tested form may be a part): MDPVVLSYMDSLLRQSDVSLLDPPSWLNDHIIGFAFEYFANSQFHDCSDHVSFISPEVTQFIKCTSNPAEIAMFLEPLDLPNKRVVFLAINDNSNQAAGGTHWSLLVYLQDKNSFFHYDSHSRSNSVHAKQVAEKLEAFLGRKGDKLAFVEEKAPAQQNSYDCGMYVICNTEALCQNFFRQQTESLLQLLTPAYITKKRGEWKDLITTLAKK

Structure (SMILES)	inhibition [1]	inhibition [2]	inhibition [3]	inhibition [4]	inhibition [5]	inhibition [6]	activation (fluorescence interference) [7]
Cc1c(Cl)cccc1NC(=O)Nc1ccc(C(=O)N2CCCC2)cc1	20.5%	43%	77.1% (active)	60.3% (active)	11.4%	–	–
O=C(OCc1ccccc1F)c1ccc2c(c1)OCCO2	87.8% (active)	88.5% (active)	98.8% (active)	74.5% (active)	78.6% (active)	–	–
CCOc1ccc(N/C=C/C(=O)c2ccccc2)cc1	10.5%	94.9% (active)	63.3% (active)	81.1% (active)	19.3%	–	–
Cc1ccc(C(=O)N/N=C\c2cc(Br)c(Br)o2)cn1	3.5%	12.7%	8.1%	12.1%	-0.7%	4.66%	-11.2%
Cc1[nH][nH]c(=O)c1C(c1ccc(-c2ccc(Cl)cc2)o1)c1c(C)[nH][nH]c1=O	-6.8%	16%	2.9%	7.2%	1.7%	18%	-1.73%
O=C(Nc1nnc(SCc2ccccc2)s1)c1ccco1	6.7%	40.5%	23.6%	61.1% (active)	13.1%	–	–
O=C(Nc1ccncc1)c1cc2ccccc2o1	49.1%	44%	76.1% (active)	75.6% (active)	49.3%	–	–
O=C(Nc1cc2ccccc2oc1=O)C1CCCCC1	8.2%	4.9%	19.1%	20.1%	3.7%	–	–
